Shiga toxin inh: Shiga toxin inhibition. 9.2% of 290,000 active. Vero cells, Shiga toxin protein synthesis inhibition reporter. inhibition, % at 38.7 µM; in the data active = inhibition mostly above about 28%, no sharp cut-off; inactive = mostly below about 43%; note: 0% is about no effect
Pf growth 48h: inhibits P. falciparum growth in the first generation, 48 h. Potency, µM (top dose mostly 28.7 µM), for inactives: at the top dose activity change, negative = inhibition, actives largely listed as inhibitors. P. falciparum luciferase growth in erythrocytes, 48 h. 5.9% of 310,000 active. AID 504832; note: potency is the fitted concentration of half-maximal effect; % is set by controls: 0 for no effect and ±100 for the full control effect
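First compound was added to culture medium, then infected red cells at 0.1% parasitemia and 2% hematocrit (final). After incubation at 37 C under 5% CO2, luciferase detection reagent was dispensed and light output recorded.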
Pf growth 96h: P. falciparum growth inhibition at 96 hours; P. falciparum luciferase reporter growth, 96 h; Potency, µM (highest dose often 28.7 µM), inactives show at the top dose activity change, negative = inhibition, most hits filed as inhibitors; 6.9% of 320,000 active; AID 504834; note: potency is the fitted concentration of half-maximal effect; % is set by controls: 0 for no effect and ±100 for the full control effect
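Cell-based qHTS: luciferase-tagged P. falciparum in erythrocytes (2% hematocrit, 0.05% parasitemia final) incubated with compounds for 96 hours, 37 C, 5% CO2; luciferase detection reagent then added and luminescence measured.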
CHX counter: counter-screen for Shiga toxin inhibitors: cycloheximide protein synthesis inhibition; 12% of 300,000 active; AID 2314; cell reporter, cycloheximide protein synthesis inhibition counterscreen; max response, %; in the data active = max response mostly above about 13%, no sharp cut-off; inactive = mostly below about 14%; note: read at 38.3 µM for the half of the compounds with a filed dose; 0% is about no effect
An asterisk follows results filed as active; i = inactive; ? = inconclusive; . = not tested or not shown; [ ] = another dose, or the depositor's remark. In the library only some 21% were active in any assay of this set; here they are far more common. Unless noted, calls come from the whole dose curve; as a rule, active = well fitted inhibition curve with a large enough effect; inconclusive = small, poorly fitted or top-dose-only effect, or another doubt; inactive = no such curve, though single readings can be large or run the other way.

SMILES	Shiga toxin inh	Pf growth 48h	Pf growth 96h	CHX counter
CC(C)C(=O)Nc1cccc(C(=O)Nc2nccs2)c1	38	17%	18%	15*
COc1ccc2c3c(c(=O)oc2c1)C1O[C@](c2ccsc2)(Cc2ccccc21)O3	i	?	?	7
CCC(NC(=O)c1ccc2nc(Cc3ccc(OC)cc3)oc2c1)c1ccncc1 (stereo not drawn)	-2	-18%	?	31
O=C(Nc1cccc(-c2cn3ccccc3n2)c1)c1cccs1	61*	56%	83%	34*
COc1ccc(CNc2cccc3[nH]c(C(F)(F)F)nc23)cc1	8	1.7µM*	21%	-5
O=C(NCCc1ccc(C(F)(F)F)cc1)C1CCC(=O)N(CCc2cccc(F)c2)C1 (stereo not drawn)	11	8%	13%	16*
CC(C)CCn1cnc2c(oc3nc4c(cc32)CCCC4)c1=O	14	0%	-96%	24*
OCCC1CN(Cc2cccc3nccnc23)CCN1C1CCCC1 (stereo not drawn)	-2	15%	13µM*	3
COc1ccc(Cl)cc1NC(=O)CNC(c1ccccc1)c1ccccc1	14	?	1.7µM*	3
CCOc1ccc(C(=O)NCCCN2CCOCC2)cc1OCC	-7	7%	6%	-2
Cc1c(C(=O)N2CCN(C)CC2)oc2ccc(Br)cc12	46*	79%	?	33*
N#Cc1ccccc1S(=O)(=O)N1CCN(C(=O)C2CCCC2)CC1	-2	-21%	1%	8
O=C(Nc1cccc(C(=O)O)c1)Nc1ccc2c(c1)OCO2	36*	231%	-26%	30*
Cc1ccc(-n2c(CNCc3ccc(F)cc3)nc3ccccc3c2=O)cc1	14	?	?	15*
COCCCN(C(=O)C(C)Oc1ccc(Br)cc1)c1c(N)n(Cc2ccccc2)c(=O)[nH]c1=O (stereo not drawn)	.	13µM*	?	.
Cc1ccc(NCc2ccccc2F)cc1	29*	-1%	1%	9
CN1CCN(c2ccccc2NC(=O)c2ccc(N3CCCCC3)c([N+](=O)[O-])c2)CC1	-16	13µM*	?	-5
C=CCn1c(=O)c(C(=O)Nc2ccccc2C(=O)OCC)c(O)c2ccccc21	3	6%	.	3
Cc1cc(C)nc(SCc2ccc([N+](=O)[O-])cc2)n1	9	-21%	26%	0
CCn1cc(/C=C(\NC(=O)c2ccc(OC)cc2)C(=O)N2CCOCC2)c2ccccc21	-1	?	?	-1
O=C(O)c1ccc(CNCc2cc(Cl)ccc2O)cc1	.	24%	?	.
CC1COc2ccccc2N1C(=O)c1ccc(Cl)cc1 (stereo not drawn)	9	8%	32%	-4
CCc1ccc(NC(=S)Nc2cc(C(=O)O)ccc2N2CC3CC(C2)c2cccc(=O)n2C3)cc1 (stereo not drawn)	70*	36%	97%	35
CCOC(=O)c1cccnc1SCC(=O)Nc1ccc(C)cc1	48	89%	-2%	22*
O=C(N/N=C\c1cccc(Cl)c1)c1n[nH]c2c1CCCC2	78*	104%	35%	59*
SMILES	Shiga toxin inh	Pf growth 48h	Pf growth 96h	CHX counter
CCCn1c(NC(=O)c2ccc(F)cc2)nc2ccccc21	15	0%	0%	9
O=C(CSc1nnc(NCc2ccccc2)s1)c1ccco1	78*	-16%	?	16
O=C1CC(NS(=O)(=O)c2ccc3ccccc3c2)CN1c1ccccc1 (stereo not drawn)	.	0%	44%	.
CC(C)c1ccc(-c2cc(C(=O)NN3CCN(C)CC3)c3ccccc3n2)cc1	82*	?	?	35*
O=S(=O)(NCC1CCN(c2ccc(S(=O)(=O)N3CCOCC3)cc2)CC1)c1ccc(F)cc1	-9	?	18%	-5
CCOC(=O)C1CCCN(C(=O)CCc2nnc(-c3ccc(C(C)=O)s3)o2)C1 (stereo not drawn)	109*	-31%	6%	63*
CCCC1O[C@@H]2C[C@H]3[C@@H]4CCC5=CC(=O)C=C[C@]5(C)[C@H]4[C@@H](O)C[C@]3(C)[C@]2(C(=O)CO)O1 (stereo partly drawn)	-10	4.1µM*	2.3µM*	-2
C=CCSc1n[nH]c2nc3c(c(=O)n12)C1(CCCC1)Cc1ccccc1-3	-6	-7%	5%	0
CC(NC(=O)C1CCN(S(=O)(=O)c2cnc[nH]2)CC1)c1ccccc1 (stereo not drawn)	-10	-25%	-15%	-5
O=C(Nc1ccc2c(c1)OCO2)c1ccc(Br)c(S(=O)(=O)N2CCCC2)c1	61*	2.6µM*	34%	28*
CCN1C(=O)[C@H]2[C@@H](c3ccc(-c4ccc(OC)cc4)c(OC)c3)N3CCCC[C@@]3(C(=O)OC)[C@H]2C1=O	.	12µM*	9.3µM*	.
COc1ccc(S(=O)(=O)N2CCC(C(=O)NCc3ccco3)CC2)cc1	-7	3.3µM*	?	1
Cc1cc(C)n(-c2nc(NC(C)(C)C)nc(NC(C)(C)C)n2)n1	-10	?	16%	-4
O=C(/C=C/c1ccc(Cl)c([N+](=O)[O-])c1)Nc1ccc(N2CCCC2)cc1	-7	-24%	?	-3
Cc1cc(C)c(NC(=O)Nc2ccc3c(c2)OCO3)c(C)c1	82*	2%	69%	37*
O=C1NC(=O)/C(=C\c2ccc(OCc3cccc(C(=O)O)c3)c(Cl)c2)N1	161*	194%	-29%	81*
Cc1ccc(S(=O)(=O)N(C)C)cc1NC(=O)CN1C(=O)NC2(CCCCCCC2)C1=O	-7	-9%	?	2
Fc1ccccc1CSc1nnc(-c2cnccn2)n1Cc1ccco1	24	?	.	16
O=S(=O)(Cc1nc2ccccc2s1)c1ccccc1	52*	157%	19%	27*
CCCC1OC2CC3C4CCC5=CC(=O)C=CC5(C)C4C(O)CC3(C)C2(C(=O)O)O1 (stereo not drawn)	-4	8%	-66%	2
CCN1CCN(c2ccc(Cl)cc2NC(=O)c2ccc(-n3nc(C)cc3C)cc2)CC1	.	4.1µM*	?	.
Cc1ccc(-n2nnnc2SCC(=O)NC2CCS(=O)(=O)C2)c(C)c1 (stereo not drawn)	.	?	10%	.
CCC(C)c1cc([N+](=O)[O-])cc([N+](=O)[O-])c1OC(=O)OC(C)C (stereo not drawn)	15	.	.	6
CC(C)c1cc(=O)oc2c3c4c(cc12)CCCN4CCC3	-20	12µM*	33%	-4
N#CCOC(=O)C1CSC2(c3ccc(Br)cc3)CCC(=O)N12 (stereo not drawn)	-3	-1%	9%	-2
SMILES	Shiga toxin inh	Pf growth 48h	Pf growth 96h	CHX counter
O=C(COc1ccc(Cl)cc1)Nc1ccc2c(c1)CCC2	2	-4%	-20%	8
Cc1ccc(S(=O)(=O)N2[C@@H](c3ccccc3F)C(C(=O)O)=CC[C@H]2c2ccc3c(c2)OCO3)cc1	.	?	12µM*	.
O=C1NN(c2cccc(Br)c2)C(=O)/C1=C\c1ccc(N2CCOCC2)cc1	-17	24%	?	-2
CN(C)c1ccc(C(=O)c2ccccc2)cc1	41	.	133%	26*
CN1C(=O)[C@@H]2[C@H](C1=O)[C@@H]1C(=O)Nc3ccccc3C(=O)N1[C@@H]2c1cccc(Br)c1	.	-19%	65%	.
Cc1cccc(SCC(=O)Nc2ccc3c(c2)OCCO3)c1	102*	8%	95%	39*
CN1C[C@H](C(=O)N[C@]2(C)O[C@@]3(O)[C@@H]4CCCN4C(=O)[C@H](Cc4ccccc4)N3C2=O)C[C@@H]2c3cccc4[nH]cc(c34)C[C@H]21	.	7.6µM*	?	.
COc1cccc(-n2c(CN3CCOCC3)nc3ccc([N+](=O)[O-])cc3c2=O)c1	-4	?	0%	-3
O=C(N/N=C(\c1ccccc1)c1cccnc1)c1cccc(F)c1	17	1.9µM*	?	3
O=C(O)c1ccc(/C=C/c2nc3ccccc3c(=O)n2-c2ccc(Br)cc2)cc1	-11	?	13µM*	-2
COc1cccc(CC(=O)OCC(=O)NC(=O)c2ccc(OC(F)F)cc2)c1	.	36%	?	.
COc1ccc(C(C)NC(=S)NCc2ccc(F)cc2)cc1 (stereo not drawn)	4	?	-31%	-3

Screening results from PubChem.
